According to PubChem BioAssay AID492953 (The Scripps Research Institute Molecular Screening Center, 2010):
The campaign covered roughly 340,000 compounds. About 4,200 (1.2%) were called active. For the sample, actives were picked, then their nearest neighbours and some compounds at random. Unmarked numbers belong to inactive results.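 The calls were made as follows: active = inhibition above the mean of all tested compounds plus 3 SD (cut at about 24% in these data); inactive = the rest.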

What follows are compounds tested against Platelet-activating factor acetylhydrolase IB subunit alpha2 (Homo sapiens) (UniProt P68402) (assay: inhibition of PAF acetylhydrolase 1b subunit 2 – biochemical, fluorescence polarization, human, primary screen (AID 492953;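 also: 0% = enzyme with DMSO and 100% = wells lacking PAFAH1B2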)). Settings: recombinant PAFAH1B2, FP-rhodamine activity probe, at 3.39 µM, active compounds read high.
Sequence of Platelet-activating factor acetylhydrolase IB subunit alpha2 (Homo sapiens) (P68402 whole entry, looked up): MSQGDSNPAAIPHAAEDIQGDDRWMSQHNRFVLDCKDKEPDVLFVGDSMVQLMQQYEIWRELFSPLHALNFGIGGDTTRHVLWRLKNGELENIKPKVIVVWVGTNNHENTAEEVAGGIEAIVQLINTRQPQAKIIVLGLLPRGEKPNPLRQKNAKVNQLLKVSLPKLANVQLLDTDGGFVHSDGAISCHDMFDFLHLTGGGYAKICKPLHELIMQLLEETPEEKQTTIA
`CC(C)Cn1cnc2c(SCc3ccc(Cl)cc3)nc(N)nc21` was tested, and the inhibition was 7.46%.
Work on `COc1ccc(Cl)cc1C=CC=Nc1ccc(S(N)(=O)=O)cc1` yielded an inhibition of -2.05%.
`O=C(O)CCn1cc(/C=C/C(=O)c2ccc(Cl)cc2)c(-c2cccc(Br)c2)n1` was tested, and the inhibition was 51.4% (active).
`O=c1cc(-c2ccccc2)nc(N2CCCCC2)[nH]1` gave an inhibition of -3.66%.
`Cc1cc2oc(=O)cc(CN3CCN(Cc4ccccc4)CC3)c2cc1C` showed an inhibition of -2.46%.
With `O=C(COc1cccc(-n2cnnn2)c1)NCCC1=CCCCC1` the inhibition was 10.3%.
With `CCC(C)N1C(=S)SC(C)(C)C1N(O)C(=O)NC1CCCCC1` (stereo unspecified) the inhibition was 5.19%.
Work on `COc1ccc(CC(=O)Nc2nc(-c3ccc(F)c(F)c3)cs2)cc1OC` yielded an inhibition of 4.28%.
Compound `C=CCn1c(SCC(=O)NC)nnc1C12CC3CC(CC(C3)C1)C2` has an inhibition of 4.85%.
With `O=C(O)c1cc(S(=O)(=O)N2CCCCCC2)c(Cl)cc1Cl` the inhibition was 24.3% (active).
For `O=C(c1ccc2c(c1)C(=O)N(Cc1ccncc1)C2=O)N1CCN(S(=O)(=O)c2ccc(OC(F)(F)F)cc2)CC1`, the inhibition was 5.75%.
`CC(C=Cc1ccccc1)=NNS(=O)(=O)c1ccc([N+](=O)[O-])cc1` gave an inhibition of 6.62%.
With `O=C(O)c1cc(S(=O)(=O)N(Cc2ccccc2)c2cccc(C(F)(F)F)c2)ccc1Cl` the inhibition was 28.5% (active).
`CC(=O)N(C1=C(Cl)C(=O)c2ccccc2C1=O)c1ccc(C(=O)O)cc1` gave an inhibition of 15.6%.
`CC12c3ccccc3C(c3ccccc31)C1C(=O)N(Cc3cccnc3)C(=O)C12` (stereo unspecified) gave an inhibition of 1.4%.
With `CCCSc1nsc(N)n1` the inhibition was 3.46%.
Compound `Nc1ccc2c(c1)C(=Cc1cccnc1)c1ccccc1-2` has an inhibition of 6.17%.
With `CCOC(=O)C1(Cc2ccccc2C)CCCN(C(=O)c2ccc(COC)o2)C1` (stereo unspecified) the inhibition was 5.55%.
Work on `O=C(NCCc1ccccn1)c1nc(Cn2cc([N+](=O)[O-])cn2)no1` yielded an inhibition of -4.12%.
`CC(=O)Nc1ccc(S(=O)(=O)Oc2ccc(Br)cc2C(=S)N2CCOCC2)cc1` showed an inhibition of 0.45%.
`CCC(CC)COC(=O)C1=C(C)NC(=O)NC1c1ccc([N+](=O)[O-])cc1` (stereo unspecified) was tested, and the inhibition was 28.2% (active).
`COc1ccc(N(Cc2ccccc2)S(=O)(=O)c2cccc(C(=O)O)c2)cc1` was tested, and the inhibition was -0.1%.
Work on `Cc1ccc(S(=O)(=O)N2CCC(C(=O)N3CCCCCCC3)CC2)cc1` yielded an inhibition of -2.62%.
With `C/C(=N\NC(=O)Cc1ccccc1[N+](=O)[O-])c1cccnc1` the inhibition was 4.87%.
With `Clc1ccc(CSc2nnc([C@@H]3CCCN3)o2)cc1` the inhibition was 24.3% (active).
`Nc1cc(N)nc(SCc2ccc(Cl)cc2)n1` showed an inhibition of 24.1%.
`C=CC(=O)Nc1ccc(Nc2ccnc(Nc3ccc(N4CCN(C)CC4)cc3)n2)cc1` gave an inhibition of 1.32%.
For `Nc1cccnc1Sc1ccccc1`, the inhibition was 4.02%.
For `Cc1ccc(S(=O)(=O)NCCCn2ccnc2)cc1C(=O)NC(C)C`, the inhibition was 2.08%.
Work on `Cn1c(=O)c(=O)n(C)c2cc(S(=O)(=O)CCC(=O)N3CCCCC3)ccc21` yielded an inhibition of 5.13%.
`O=C(OC12CC3CC(CC(C3)C1)C2)c1ccc(NCc2cc(O)ccc2O)cc1` was tested, and the inhibition was 3.5%.
For `COc1cc(C(=O)N2C(=O)c3cccc(N)c3C2=O)cc(OC)c1OC`, the inhibition was 1.13%.
In the case of `O=C(CSc1nc(C2CC2)nc2ccccc12)Nc1ccc2c(c1)OCCO2`, the inhibition is reported as 38% (active).
In the case of `CN(CCc1ccccn1)S(=O)(=O)c1ccc2c3c(cccc13)C(=O)N2`, the inhibition is reported as -2.83%.
In the case of `O=[N+]([O-])c1ccc(NCCCO)c(C(F)(F)F)c1`, the inhibition is reported as 6.89%.
For `CC(C)C(=O)Nc1cccc(NC(=S)NC(=O)C(c2ccccc2)c2ccccc2)c1`, the inhibition was -2.74%.
In the case of `COc1cccc2c1C(=O)c1c(O)c3c(c(O)c1C2=O)CC(O)(C(C)=NNC(=O)c1ccc(Cl)c(Cl)c1)CC3OC1CC(N)C(O)C(C)O1` (stereo unspecified), the inhibition is reported as 52.5% (active).
`Cc1ccc(CCN2CC(C(=O)NCCc3ccccc3)CC2=O)cc1` (stereo unspecified) was tested, and the inhibition was 7.51%.
`Cc1nnc(NC(=O)CSc2nc(C3CCCCC3)nc3ccccc23)s1` showed an inhibition of 0.98%.
In the case of `O=C(NNC(=O)c1ccc2ccccc2c1)c1ccc(Cl)cc1`, the inhibition is reported as 3.28%.
With `Cc1c(C)c2c(OCC(=O)N[C@@H](C(=O)O)c3ccccc3)cc3c(c2oc1=O)CCC(C)(C)O3` the inhibition was 38% (active).
For `C/C(Cn1nnc2ccccc21)=N\OC(=O)c1cc(F)c(F)cc1Cl`, the inhibition was 25.1% (active).
With `Cc1ccc(S(=O)(=O)n2oc(=O)c(C3CCCCC3)c2N)cc1` the inhibition was 30.4% (active).
In the case of `O=C(c1ccc(Cl)c(S(=O)(=O)N2CCCCC2)c1)N1CCCCCC1`, the inhibition is reported as -0.08%.
`O=C(NC1=CC(=O)c2ccccc2C1=O)c1ccccc1` showed an inhibition of 17%.
In the case of `CCC(=O)N1CCC(C(N)=O)(N2CCCCC2)CC1`, the inhibition is reported as -0.67%.
With `Cc1cccc(NS(=O)(=O)c2ccc(C)c(C(=O)NCC(c3ccccc3)N(C)C)c2)c1` (stereo unspecified) the inhibition was 6.63%.
`O=C(COc1cccc2c1CCNC2=O)NC1CCCCC1` was tested, and the inhibition was -3.94%.
For `C=CCNC(=O)CCCC(=O)NCC=C`, the inhibition was 2.09%.
Work on `COc1ccc(C)cc1NC(=S)Nc1ccccc1SC` yielded an inhibition of 9.46%.
In the case of `CCN(CC)C(=O)Oc1ccc(Br)cc1C(=O)Nc1ccc(F)c(Cl)c1`, the inhibition is reported as 7.03%.
`COc1ccc(CCNC(=S)N2CCN(S(=O)(=O)c3ccc(Cl)cc3)CC2)cc1` showed an inhibition of 11.4%.
With `O=C1CN(C(=O)COC(=O)C2CC(=O)N(Cc3ccco3)C2)c2ccccc2N1` (stereo unspecified) the inhibition was -0.96%.
`CN1C(c2ccc(F)cc2)=CS/C1=C(/C#N)c1nnc2n1-c1ccccc1SC2` was tested, and the inhibition was 2.85%.
For `O=S1(=O)CCOC[C@H](Cc2ccccc2)N1Cc1ccccc1Br`, the inhibition was 4.8%.
Compound `CC(=O)Nc1ccc(S(=O)(=O)NC2(C(F)(F)F)C(=O)NC(C)=C2C#N)cc1` (stereo unspecified) has an inhibition of 0.09%.
`CCCCNC(=O)N(O)C1N(/N=C/c2ccc(N(C)C)cc2)C(=S)SC1(C)C` (stereo unspecified) was tested, and the inhibition was 27.3% (active).
Work on `O=C(O)c1ccc(-n2cccc2)cc1O` yielded an inhibition of 4.37%.
In the case of `O=C(COc1ccc(Cl)cc1)NCCC1=CCCCC1`, the inhibition is reported as 27.5% (active).
With `O=C(Nc1ccccc1)C1CC(=O)n2c(nc3ccccc32)N1` (stereo unspecified) the inhibition was -1.27%.
For `O=C(c1cc2c(s1)CCC2)N1CCN(c2ccccc2)CC1`, the inhibition was 1.7%.
